Source: PubChem BioAssay (EPA / NIEHS)
The source made the active and inactive calls. Rule for the calls, unless noted: active = hit-call score of the fitted dose curve at least 0.9, where 1 is the maximum; inconclusive = response in the unintended direction; inactive = score below 0.9.

tested on: SERPINA7 (gene 6906); test: CCTE_GLTED_hTBG: CCTE's human Thyroxine-binding Globulin (TBG) Inhibition Assay, Great Lakes Toxicology and Ecology Division (GLTED) Lab (AID 2284343); settings: not given;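 note: active chemicals lower fluorescence versus DMSO baseline by displacing probe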
Method in brief: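 Fluorescence (ex 380/em 475) reports ANSA displaced from human TBG after a 2 h incubation with test chemical, without cells. Loss of signal indicates displacement, with DMSO serving as baseline.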

Row | Structure (SMILES) | AC50
1 | Cc1ccc(C)c(OCCCC(C)(C)C(=O)O)c1 | 27 µM (active)
2 | CCCCCCCOC(=O)c1ccc(O)cc1 | 10.6 µM (active)
3 | CCOC(=O)C1=NOC(c2ccccc2)(c2ccccc2)C1 | 2.68 µM (active)
4 | CCCCOCCOC(=O)COc1ccc(Cl)cc1Cl | 12.7 µM (active)
5 | CCCCNS(=O)(=O)c1ccc(C)cc1 | 21.4 µM (active)

tested on: not listed separately; test: CCTE_Deisenroth_H295R-HTRF_384WELL_ESTRADIOL: CCTE's H295R-HTRF Assay Evaluation of Estradiol Concentration, Deisenroth Lab (AID 2284361; active = hit-call score of the fitted dose curve at least 0.9, where 1 is the maximum; inactive = score below 0.9); settings: actives raise or lower the signal
Method in brief: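 Estradiol secreted into medium by H295R adrenocortical cells, quantified by HTRF after 48 h dosing over a nine-point 0.001 - 100 uM final range; gain or loss versus DMSO. Parallel ATP-luminescence viability readout; n=5 experiments.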

Row | Structure (SMILES) | AC50 | outcome
6 | C=C[C@@]1(C)CC(=O)[C@]2(O)[C@@]3(C)[C@@H](O)CCC(C)(C)[C@@H]3[C@H](O)[C@H](OC(C)=O)[C@@]2(C)O1 | 3.68 µM (active) | 
7 | N#Cc1ccc(C(c2ccc(C#N)cc2)n2cncn2)cc1 |  | inactive
8 | CC(C)(C)NC(=O)[C@H]1CC[C@H]2[C@@H]3CC[C@H]4NC(=O)C=C[C@]4(C)[C@H]3CC[C@]12C |  | inactive

tested on: not listed separately; test: CCTE_Deisenroth_H295R-HTRF_384WELL_TESTOSTERONE: CCTE's H295R-HTRF Assay Evaluation of Testosterone Concentration, Deisenroth Lab (AID 2284373; active = hit-call score of the fitted dose curve at least 0.9, where 1 is the maximum; inactive = score below 0.9); settings: actives raise or lower the signal
Method: CCTE_Deisenroth_H295R-HTRF_384WELL assay is a cell-based, multiplex-readout assay that uses H295R, a human adrenocortical carcinoma cell line, with measurements taken at 48 hours after chemical dosing in a 384-well microplateCCTE_Deisenroth_H295R-HTRF_384WELL_TESTOSTERONE is one of 3 assay components calculated in the CCTE_Deisenroth_H295R-HTRF_384WELL assay (2 hormones and 1 viability components). It is designed to make measurements of hormone induction, a form of inducible reporter, as detected with Homogenous Time Resolved Fluorescence immunoassay technology.This assay endpoint, CCTE_Deisenroth_H295R-HTRF_384WELL_TESTOSTERONE, was analyzed with bidirectional fitting relative to DMSO as the negative control and baseline of activity. Using a type of inducible reporter, gain or loss-of-signal activity using Homogenous Time Resolved Fluorescence technology was used to understand synthesis of testosterone in the H295R cell line at 48hr of chemical exposure. To generalize the intended target to other relatable targets, this assay endpoint is annotated to the steroid hormone intended target family, where the subfamily is androgens.
Standard operating procedures for the cell culture medium, maintenance, expansion, and cryopreservation of the NCI-H295R adrenocortical carcinoma adherent cell line were adopted directly from guideline specifications7,13. The assay workflow follows a three-day protocol consistent with the paradigm defined in OECD TG 456 and U.S. EPA OCSPP Guideline 890.1550. On day 0, cells are plated in 384-well microplates and acclimated for 24 hours. On Day 1, test chemicals are dispensed into separate 384-well microplates in a nine-point 2X dilution series (0.002 - 200 uM). […] Fluorescent endpoint measurements are conducted with a microplate reader equipped with an HTRF-compatible filter set (ex: 320 (10) […]; em: 620 (10) and 665 (10) nM). […] After collecting conditioned medium samples on Day 3, the viability assay is immediately performed and luminescence readings measured on a microplate reader. […]

Row | Structure (SMILES) | AC50 | outcome
9 | C=C[C@@]1(C)CC(=O)[C@]2(O)[C@@]3(C)[C@@H](O)CCC(C)(C)[C@@H]3[C@H](O)[C@H](OC(C)=O)[C@@]2(C)O1 | 0.566 µM (active) | 
10 | N#Cc1ccc(C(c2ccc(C#N)cc2)n2cncn2)cc1 |  | inactive
11 | CC(C)(C)NC(=O)[C@H]1CC[C@H]2[C@@H]3CC[C@H]4NC(=O)C=C[C@]4(C)[C@H]3CC[C@]12C |  | inactive

tested on: not listed separately; test: CCTE_Deisenroth_H295R-HTRF_384WELL_CTOX: Cytotoxicity Assessment in CCTE's H295R-HTRF Assay, Deisenroth Lab (AID 2284380); settings: not given
Method in brief: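 Luminescent ATP viability readout (CellTiter-Glo 2.0), multiplexed on plates used for hormone sampling, after 48 h chemical exposure. Human H295R cells; final concentrations 0.001–100 uM in nine steps, technical triplicates, five experiments; DMSO baseline.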

Row | Structure (SMILES) | outcome
12 | C=C[C@@]1(C)CC(=O)[C@]2(O)[C@@]3(C)[C@@H](O)CCC(C)(C)[C@@H]3[C@H](O)[C@H](OC(C)=O)[C@@]2(C)O1 | inactive
13 | N#Cc1ccc(C(c2ccc(C#N)cc2)n2cncn2)cc1 | inactive
14 | CC(C)(C)NC(=O)[C@H]1CC[C@H]2[C@@H]3CC[C@H]4NC(=O)C=C[C@]4(C)[C@H]3CC[C@]12C | inactive
